# Measurements reported in article PMC7862700, “An all-to-all approach to the identification of sequence-specific readers for epigenetic DNA modifications on cytosine”.
# Columns and labels:
# Assay in all cases: DAPPL (digital affinity profiling via proximity ligation, sequencing); 10 mM Tris-HCl pH 7.5, 50 mM NaCl, 1 mM DTT, 4% glycerol, room temperature, 30 min; GST-TFs on glutathione beads, 16-mer random dsDNA library, 0.1% formaldehyde crosslink after washing; high values mean tight binding
# Details in all cases: protein: recombinant; tags: N-terminal GST; dsDNA, one strand shown
# FLI1 = biological target: T1, FLI1 (Homo sapiens, UniProt Q01543 1-452)
# T1 sequence: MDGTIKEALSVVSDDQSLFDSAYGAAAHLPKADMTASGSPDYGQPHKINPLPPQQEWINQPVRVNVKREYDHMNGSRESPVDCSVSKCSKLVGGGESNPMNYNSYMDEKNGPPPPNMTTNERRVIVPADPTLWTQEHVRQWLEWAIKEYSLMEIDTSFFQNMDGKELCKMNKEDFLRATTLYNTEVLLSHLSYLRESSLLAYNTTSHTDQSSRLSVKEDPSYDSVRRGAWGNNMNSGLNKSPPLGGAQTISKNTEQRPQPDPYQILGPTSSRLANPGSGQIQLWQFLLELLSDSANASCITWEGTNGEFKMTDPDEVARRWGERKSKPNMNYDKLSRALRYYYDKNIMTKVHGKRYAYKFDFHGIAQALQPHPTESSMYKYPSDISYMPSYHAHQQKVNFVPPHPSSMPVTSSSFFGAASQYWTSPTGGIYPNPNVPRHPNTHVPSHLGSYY
# How it was run: (§1)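 The binding signal reported is, for every hexamer, its read frequency for a factor over its read frequency for the tag-only sample. Reads came from pools of yeast-expressed, GST-fused human transcription factors on glutathione beads, barcoded with DNA and mixed with that sample, which were incubated with 200 nmole of a random double-stranded 16-mer DNA library in Tris/NaCl/DTT/glycerol buffer at room temperature for 30 min. After washing, the pools were crosslinked with 0.1% formaldehyde, proximity-ligated with BsaI/T4 ligase for 1 h at 37 °C, PCR-amplified and sequenced on an Illumina NextSeq500.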
# ELK1 = biological target: T2, ELK1 (Homo sapiens, UniProt P19419 1-428)
# T2 sequence: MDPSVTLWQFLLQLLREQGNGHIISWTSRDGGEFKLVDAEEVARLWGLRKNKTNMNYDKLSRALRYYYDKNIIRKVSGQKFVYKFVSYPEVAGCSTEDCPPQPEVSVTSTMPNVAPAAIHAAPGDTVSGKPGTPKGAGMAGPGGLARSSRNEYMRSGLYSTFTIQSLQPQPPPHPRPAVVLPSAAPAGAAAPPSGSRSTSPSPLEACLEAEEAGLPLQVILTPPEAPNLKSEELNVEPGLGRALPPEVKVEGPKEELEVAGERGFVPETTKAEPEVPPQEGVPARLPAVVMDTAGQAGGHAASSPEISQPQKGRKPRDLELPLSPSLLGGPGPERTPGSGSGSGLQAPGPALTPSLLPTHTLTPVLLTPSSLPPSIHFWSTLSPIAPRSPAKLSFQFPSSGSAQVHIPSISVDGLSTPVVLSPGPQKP
# How it was run: as §1
# GABPA = biological target: T3, GABPA (Homo sapiens, UniProt Q06546 1-454)
# T3 sequence: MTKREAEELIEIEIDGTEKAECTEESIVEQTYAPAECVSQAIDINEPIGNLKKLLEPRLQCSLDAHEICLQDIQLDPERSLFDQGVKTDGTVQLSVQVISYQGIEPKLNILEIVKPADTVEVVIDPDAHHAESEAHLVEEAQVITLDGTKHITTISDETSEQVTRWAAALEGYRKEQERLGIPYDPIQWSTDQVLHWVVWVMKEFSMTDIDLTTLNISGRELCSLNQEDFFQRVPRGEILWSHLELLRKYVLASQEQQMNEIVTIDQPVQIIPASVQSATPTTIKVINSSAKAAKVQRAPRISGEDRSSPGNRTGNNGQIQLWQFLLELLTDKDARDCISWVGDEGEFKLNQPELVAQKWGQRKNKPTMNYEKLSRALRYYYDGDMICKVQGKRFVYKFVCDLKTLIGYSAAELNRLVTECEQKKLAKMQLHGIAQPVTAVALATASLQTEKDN
# How it was run: as §1
# ERG = biological target: T4, ERG (Homo sapiens, UniProt P11308 1-479)
# T4 sequence: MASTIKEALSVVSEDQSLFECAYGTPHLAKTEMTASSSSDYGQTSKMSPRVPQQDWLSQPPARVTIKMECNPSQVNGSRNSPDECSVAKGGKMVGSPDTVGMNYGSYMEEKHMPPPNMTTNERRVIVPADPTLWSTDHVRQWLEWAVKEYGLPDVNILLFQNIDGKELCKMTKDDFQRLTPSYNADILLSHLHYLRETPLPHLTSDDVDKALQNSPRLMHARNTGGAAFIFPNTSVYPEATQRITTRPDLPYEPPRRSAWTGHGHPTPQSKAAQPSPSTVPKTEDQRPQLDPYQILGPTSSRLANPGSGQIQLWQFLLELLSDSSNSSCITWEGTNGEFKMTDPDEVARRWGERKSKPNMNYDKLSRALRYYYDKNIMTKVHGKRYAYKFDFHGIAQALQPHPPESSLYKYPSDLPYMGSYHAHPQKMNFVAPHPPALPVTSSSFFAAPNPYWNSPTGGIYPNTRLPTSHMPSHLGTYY
# How it was run: as §1
# ELF1 = ELF1 (Homo sapiens, UniProt P32519 1-619)
# How it was run: as §1
# EHF = biological target: T5, EHF (Homo sapiens, UniProt Q9NZC4 1-300)
# T5 sequence: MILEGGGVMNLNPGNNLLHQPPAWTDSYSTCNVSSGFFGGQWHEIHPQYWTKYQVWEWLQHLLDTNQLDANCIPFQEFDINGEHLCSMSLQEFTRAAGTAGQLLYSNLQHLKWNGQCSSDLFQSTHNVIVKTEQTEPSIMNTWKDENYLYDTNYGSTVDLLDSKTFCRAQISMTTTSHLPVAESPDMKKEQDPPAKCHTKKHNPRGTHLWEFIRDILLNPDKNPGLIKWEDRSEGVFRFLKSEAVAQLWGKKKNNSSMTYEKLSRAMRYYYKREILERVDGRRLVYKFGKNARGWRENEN
# How it was run: as §1
# SPI1 = SPI1 (Homo sapiens, UniProt P17947 1-270)
# How it was run: as §1
# SPIB = SPIB (Homo sapiens, UniProt Q01892 1-262)
# How it was run: as §1
# ELK3 = biological target: T6, ELK3 (Homo sapiens, UniProt P41970 1-407)
# T6 sequence: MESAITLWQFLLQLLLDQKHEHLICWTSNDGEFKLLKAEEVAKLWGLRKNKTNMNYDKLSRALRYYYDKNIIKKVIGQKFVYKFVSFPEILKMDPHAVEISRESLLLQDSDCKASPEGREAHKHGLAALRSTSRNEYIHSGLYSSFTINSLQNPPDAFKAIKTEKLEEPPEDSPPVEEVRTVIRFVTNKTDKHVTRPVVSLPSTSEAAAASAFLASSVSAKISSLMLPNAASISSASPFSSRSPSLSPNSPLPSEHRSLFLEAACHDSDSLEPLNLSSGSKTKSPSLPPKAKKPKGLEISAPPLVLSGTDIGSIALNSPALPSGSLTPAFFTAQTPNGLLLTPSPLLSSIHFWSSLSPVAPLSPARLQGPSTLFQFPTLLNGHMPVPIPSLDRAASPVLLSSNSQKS
# How it was run: as §1
# Chain of ELF1 (P32519 whole entry): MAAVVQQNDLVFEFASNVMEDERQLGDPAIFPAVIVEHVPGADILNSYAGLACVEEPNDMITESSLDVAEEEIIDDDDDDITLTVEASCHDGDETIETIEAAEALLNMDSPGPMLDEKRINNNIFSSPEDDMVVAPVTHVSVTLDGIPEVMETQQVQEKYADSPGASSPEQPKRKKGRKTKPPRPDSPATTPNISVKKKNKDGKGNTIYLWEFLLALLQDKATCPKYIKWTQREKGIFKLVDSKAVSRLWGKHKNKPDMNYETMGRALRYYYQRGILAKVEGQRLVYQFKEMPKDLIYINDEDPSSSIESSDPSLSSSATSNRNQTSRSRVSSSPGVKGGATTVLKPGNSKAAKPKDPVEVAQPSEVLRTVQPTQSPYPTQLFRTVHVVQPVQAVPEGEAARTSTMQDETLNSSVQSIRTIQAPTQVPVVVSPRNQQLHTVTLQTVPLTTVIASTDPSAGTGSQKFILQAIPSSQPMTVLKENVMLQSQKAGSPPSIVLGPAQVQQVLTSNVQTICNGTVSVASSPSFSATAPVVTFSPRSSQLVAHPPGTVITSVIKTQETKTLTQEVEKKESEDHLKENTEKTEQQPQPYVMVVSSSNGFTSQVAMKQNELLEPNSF
# Chain of SPIB (Q01892 whole entry): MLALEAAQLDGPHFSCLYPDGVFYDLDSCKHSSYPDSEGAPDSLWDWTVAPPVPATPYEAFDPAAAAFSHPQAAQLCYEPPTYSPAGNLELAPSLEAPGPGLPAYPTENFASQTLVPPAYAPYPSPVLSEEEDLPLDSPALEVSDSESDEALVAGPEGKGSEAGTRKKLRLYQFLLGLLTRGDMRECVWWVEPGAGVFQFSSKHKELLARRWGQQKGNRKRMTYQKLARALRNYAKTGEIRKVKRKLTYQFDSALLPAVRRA
Sequence,binding signal (FLI1),binding signal (ELK1),binding signal (GABPA),binding signal (ERG),binding signal (ELF1),binding signal (EHF),binding signal (SPI1),binding signal (SPIB),binding signal (ELK3)
AACAAA,"1.18 fold enrichment (6-mer frequency, TF over GST control)","1.16 fold enrichment (6-mer frequency, TF over GST control)","1.1 fold enrichment (6-mer frequency, TF over GST control)","1.18 fold enrichment (6-mer frequency, TF over GST control)","1.14 fold enrichment (6-mer frequency, TF over GST control)","1.17 fold enrichment (6-mer frequency, TF over GST control)","1.16 fold enrichment (6-mer frequency, TF over GST control)","1.15 fold enrichment (6-mer frequency, TF over GST control)","1.27 fold enrichment (6-mer frequency, TF over GST control)"
TTGTAT,"1.52 fold enrichment (6-mer frequency, TF over GST control)","1.33 fold enrichment (6-mer frequency, TF over GST control)","1.29 fold enrichment (6-mer frequency, TF over GST control)","1.31 fold enrichment (6-mer frequency, TF over GST control)","1.32 fold enrichment (6-mer frequency, TF over GST control)","1.37 fold enrichment (6-mer frequency, TF over GST control)","1.11 fold enrichment (6-mer frequency, TF over GST control)","1.38 fold enrichment (6-mer frequency, TF over GST control)","1.4 fold enrichment (6-mer frequency, TF over GST control)"
TACGCG,"1.12 fold enrichment (6-mer frequency, TF over GST control)","1.14 fold enrichment (6-mer frequency, TF over GST control)","1.24 fold enrichment (6-mer frequency, TF over GST control)","1.14 fold enrichment (6-mer frequency, TF over GST control)","1.12 fold enrichment (6-mer frequency, TF over GST control)","1.06 fold enrichment (6-mer frequency, TF over GST control)","1.12 fold enrichment (6-mer frequency, TF over GST control)","1.13 fold enrichment (6-mer frequency, TF over GST control)","1.28 fold enrichment (6-mer frequency, TF over GST control)"
GAATTT,"1.21 fold enrichment (6-mer frequency, TF over GST control)","1.11 fold enrichment (6-mer frequency, TF over GST control)","1.21 fold enrichment (6-mer frequency, TF over GST control)","1.24 fold enrichment (6-mer frequency, TF over GST control)","1.17 fold enrichment (6-mer frequency, TF over GST control)","1.13 fold enrichment (6-mer frequency, TF over GST control)","1.24 fold enrichment (6-mer frequency, TF over GST control)","1.28 fold enrichment (6-mer frequency, TF over GST control)","1.19 fold enrichment (6-mer frequency, TF over GST control)"
GATCTC,"1.43 fold enrichment (6-mer frequency, TF over GST control)","1.19 fold enrichment (6-mer frequency, TF over GST control)","1.16 fold enrichment (6-mer frequency, TF over GST control)","1.2 fold enrichment (6-mer frequency, TF over GST control)","1.27 fold enrichment (6-mer frequency, TF over GST control)","1.42 fold enrichment (6-mer frequency, TF over GST control)","1.28 fold enrichment (6-mer frequency, TF over GST control)","1.25 fold enrichment (6-mer frequency, TF over GST control)","1.23 fold enrichment (6-mer frequency, TF over GST control)"
AACATC,"1.5 fold enrichment (6-mer frequency, TF over GST control)","1.35 fold enrichment (6-mer frequency, TF over GST control)","1.41 fold enrichment (6-mer frequency, TF over GST control)","1.48 fold enrichment (6-mer frequency, TF over GST control)","1.45 fold enrichment (6-mer frequency, TF over GST control)","1.51 fold enrichment (6-mer frequency, TF over GST control)","1.45 fold enrichment (6-mer frequency, TF over GST control)","1.37 fold enrichment (6-mer frequency, TF over GST control)","1.47 fold enrichment (6-mer frequency, TF over GST control)"
TACGAC,"1.33 fold enrichment (6-mer frequency, TF over GST control)","1.2 fold enrichment (6-mer frequency, TF over GST control)","1.29 fold enrichment (6-mer frequency, TF over GST control)","1.26 fold enrichment (6-mer frequency, TF over GST control)","1.27 fold enrichment (6-mer frequency, TF over GST control)","1.23 fold enrichment (6-mer frequency, TF over GST control)","1.25 fold enrichment (6-mer frequency, TF over GST control)","1.22 fold enrichment (6-mer frequency, TF over GST control)","1.36 fold enrichment (6-mer frequency, TF over GST control)"
TCGCTC,"1.25 fold enrichment (6-mer frequency, TF over GST control)","1.27 fold enrichment (6-mer frequency, TF over GST control)","1.35 fold enrichment (6-mer frequency, TF over GST control)","1.26 fold enrichment (6-mer frequency, TF over GST control)","1.29 fold enrichment (6-mer frequency, TF over GST control)","1.19 fold enrichment (6-mer frequency, TF over GST control)","1.29 fold enrichment (6-mer frequency, TF over GST control)","1.27 fold enrichment (6-mer frequency, TF over GST control)","1.37 fold enrichment (6-mer frequency, TF over GST control)"
